Test results reported in PubChem BioAssay AID504885 (Johns Hopkins Ion Channel Center, 2011).
Activity calls are given as the source filed them.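 The calls were made as follows: active = TRPC6 cation channel blocked by over 30% at any dose tested, plus a fitted dose response curve; inactive = the rest.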

Target: Short transient receptor potential channel 6 (Mus musculus) (UniProt Q61143)
Experiment: mouse TRPC6 channel inhibitors, SAR follow-up, HEK293 cells, membrane potential dye, set 2 (AID 504885)
Details: acetylcholine-stimulated; series mostly up to 20 µM

Sequence of Short transient receptor potential channel 6 (Mus musculus) (Q61143 whole entry, looked up): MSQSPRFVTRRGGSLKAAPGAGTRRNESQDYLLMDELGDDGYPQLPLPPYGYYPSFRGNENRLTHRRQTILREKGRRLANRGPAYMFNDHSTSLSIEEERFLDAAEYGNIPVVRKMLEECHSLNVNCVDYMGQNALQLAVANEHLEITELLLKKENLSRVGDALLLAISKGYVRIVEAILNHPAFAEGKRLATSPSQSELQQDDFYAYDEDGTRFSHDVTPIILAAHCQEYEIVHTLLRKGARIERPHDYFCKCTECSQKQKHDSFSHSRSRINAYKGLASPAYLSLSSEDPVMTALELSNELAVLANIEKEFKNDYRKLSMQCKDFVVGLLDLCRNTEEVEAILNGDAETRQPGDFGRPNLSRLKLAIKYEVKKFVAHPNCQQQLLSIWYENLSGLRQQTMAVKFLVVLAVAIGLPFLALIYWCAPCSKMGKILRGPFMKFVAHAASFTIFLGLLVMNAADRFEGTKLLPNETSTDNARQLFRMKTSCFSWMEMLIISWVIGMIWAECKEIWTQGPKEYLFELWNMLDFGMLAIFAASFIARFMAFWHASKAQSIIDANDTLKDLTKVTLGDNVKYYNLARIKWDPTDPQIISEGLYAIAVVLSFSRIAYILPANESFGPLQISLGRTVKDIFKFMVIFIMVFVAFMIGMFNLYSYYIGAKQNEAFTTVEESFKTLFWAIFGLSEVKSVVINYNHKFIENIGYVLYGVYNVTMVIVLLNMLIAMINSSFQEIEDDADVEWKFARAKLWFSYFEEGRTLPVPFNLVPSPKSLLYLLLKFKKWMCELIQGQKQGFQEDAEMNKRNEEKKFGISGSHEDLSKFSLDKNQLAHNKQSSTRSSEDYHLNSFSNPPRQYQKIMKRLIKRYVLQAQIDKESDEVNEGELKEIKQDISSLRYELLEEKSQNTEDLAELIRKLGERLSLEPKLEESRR

outcome, inactive:
CSCc1cc(N2CCOCC2)nc(-c2ccccn2)n1, CC(C)CN1CCN(Cc2ccc3nsnc3c2)CC1CCO (stereo not given), Cc1ccccc1CN1CCN(Cc2ccc3nsnc3c2)CC1CCO (stereo not given), CC(C)N1CCC(N2CCN(Cc3ccc4nsnc4c3)CC2CCO)CC1 (stereo not given), O=S(=O)(Cc1cc(N2CCN(c3ccccc3)CC2)nc(-c2ccccn2)n1)c1ccccc1, CN1CCC(N2CCN(Cc3ccc4nsnc4c3)CC2CCO)CC1 (stereo not given), Cc1cccc(CN2CCN(Cc3ccc4nsnc4c3)CC2CCO)n1 (stereo not given), CSCc1cc(N(C)c2ccccc2)nc(-c2ccccn2)n1, CC(C)CCN1CCN(Cc2ccc3nsnc3c2)CC1CCO (stereo not given), Clc1ccc(SCc2cc(N3CCCCC3)nc(-c3ccccn3)n2)cc1, Cc1ccc(C)c(N2CCN(C(=O)c3ccc4nsnc4c3)CC2)c1, CN1CCN(Cc2ccc3nsnc3c2)CC1CCO (stereo not given), CC(C)N1CCN(Cc2ccc3nsnc3c2)CC1CCO (stereo not given), OCCC1CN(Cc2ccc3nsnc3c2)CCN1CCCc1ccccc1 (stereo not given), O=S(=O)(Cc1cc(N2CCOCC2)nc(-c2ccccn2)n1)c1ccccc1
